# Screening results: PubChem, National Center for Advancing Translational Sciences (NCATS)
# Hits are enriched below; roughly 8% of the tested compounds scored in any of these assays.
# SW480 rereplic – induces DNA re-replication in SW480 colon adenocarcinoma cells; SW480 DNA re-replication, Hoechst DNA content imaging, 48 h; actives 1.8% (n = 340,000); Potency, µM (top dose mostly 46.1 µM), for inactives: at the highest dose re-replication activation, hits mostly activators; AID 624297; also: % of control where 0% means no effect; nearly all actives have a fitted effect of over 55% in size
#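 First, 250 cells per well were seeded. Next, compound or vehicle (23 nL) was pinned in, plates sat 48 hr at 37 C. Finally Hoechst was added for 40 min before fluorescence scanning.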
# KB-V1 MDR tox – KB-V1 MDR subline cytotoxicity; KB-V1 MDR cells viability, CellTiter-Glo, 72 h; Potency, µM (titrated, usually from 46.1 µM), actives largely listed as cytotoxic; actives 3.4% (n = 400,000); AID 1347076; also: % is scaled to controls: 0 for no effect and ±100 for the full control effect; nearly all actives have a fitted effect of over 60% in size
#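 Readout: CellTiter-Glo luminescence, 10 min after addition. Cells: KB-V1 MDR subline, 72 h at 37 degrees C with compound. Analysis: corrected, normalized data fitted to concentration-effect curves.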
# HT1080 IDH1KD tx – toxicity to HT-1080 IDH1 knockdown cells (counter line); HT-1080 IDH1 knockdown viability, ATP luminescence, 48 h; Potency, µM (titrated, usually from 46.1 µM), without a hit: top-dose activity, negative = toxicity, actives largely listed as cytotoxic; actives 2% (n = 360,000);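 also: 0% = DMSO wells and -100% = cell-free medium wells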
#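 CellTiter-Glo luminescence after 48 h compound exposure at 37 degrees C of IDH1-knockdown HT-1080 cells in 5% FBS RPMI. %Activity scaled between DMSO wells and cell-free media wells, with curves fitted and assigned curve classes.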
# MCF10A rereplic – DNA re-replication induction in MCF 10a cells; MCF 10A DNA re-replication, Hoechst nuclear intensity, 48 h; Potency, µM (titrated, usually from 46.1 µM), for the others: top-dose activity, positive = re-replication, hits mostly activators; actives 2.9% (n = 350,000); also: % of control where 0% means no effect; nearly all actives have a fitted effect of over 50% in size
# KB-3-1 tox – kills parental KB-3-1 adenocarcinoma cells; AID 1347075; actives 1.4% (n = 400,000); KB-3-1 viability, CellTiter-Glo ATP luminescence, 72 h; Potency, µM (titrated, usually from 46.1 µM), hits mostly cytotoxic; also: % is scaled to controls: 0 for no effect and ±100 for the full control effect; nearly all actives have a fitted effect of over 60% in size
#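 Cytotoxicity measured as CellTiter-Glo luminescence after 72 h at 37 C. Compound titrations were pinned onto drug-naive KB-3-1 parental adenocarcinoma cells grown in DMEM with 10% FBS, and normalized data fitted to concentration-response curves.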
# HT1080-NT tox – kills 2HG-producing HT-1080-NT fibrosarcoma cells | HT-1080-NT fibrosarcoma viability, CellTiter-Glo ATP luminescence, 48 h | Potency, µM (doses to about 46.1 µM), for the others: at the top dose activity, negative = less viability, actives largely listed as cytotoxic | actives 1.6% (n = 360,000);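 also: NT is the 2HG producing partner of a matched IDH1 knockdown line; 0% = DMSO-treated cells and -100% = media-only wells without cells; nearly all actives have a fitted effect of over 55% in size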
#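 Read-out is CellTiter-Glo luminescence after 10 minutes at room temperature, following 48 hours' compound treatment of HT-1080-NT cells (750 cells/well, RPMI, 5% FBS, 37 degrees C).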
# Active calls of the source: *; i = inactive; ? = inconclusive; nt = not tested or not shown; ! = not confirmed by another sample; [ ] = remark or other dose. Calls follow the shape of the dose curve; as a rule, active = well fitted curve in the direction sought with a large enough effect; inconclusive = small, poorly fitted or top-dose-only effect, or another doubt; inactive = no such curve, though single readings can be large; an effect the other way counts as inactive or inconclusive. Potency is read from the fitted curve at half-maximal effect.
SMILES,SW480 rereplic,KB-V1 MDR tox,HT1080 IDH1KD tx,MCF10A rereplic,KB-3-1 tox,HT1080-NT tox
CCOc1ccc(CNC(=O)c2ccc3oc(=O)n(Cc4ccccc4)c3c2)cc1,nt,i,nt,nt,i,nt
O=C(O)Cn1cc(/C=C/[N+](=O)[O-])c2ccccc21,1.2%,?,1.2%,1.1%,i,-1.0%
Cc1cc(C)c(NC(=O)C2CC(=O)N(C(C)C)C2)c(C)c1 (configuration not stated),-4.7%,i,8.5%,3.6%,i,11.4%
Cc1c(C(=O)OCC(C)C)[nH]c2c1C(=O)CC(c1cccs1)C2 (configuration not stated),3.66µM*,?,1.3µM*,?,?,1.64µM*
CC(=O)c1ccc(N2C(=O)C3C(C2=O)C(C(=O)c2ccc(Cl)cc2)N2CCCC32)cc1 (configuration not stated),?,?,?,11.6µM*,?,16.4µM*
COc1ccc(N2C(=NC(=O)C3CCCCC3)SC3CS(=O)(=O)CC32)cc1 (configuration not stated),?,i,17.7%,-1.5%,i,1.3%
O=C1Nc2ccccc2N(O)N1c1ccc(Cl)cc1,-1.8%,i,8.8%,?,i,-0.3%
CN(C)S(=O)(=O)c1cccc(C(=O)NCCNC(=O)c2cccc(S(=O)(=O)N(C)C)c2)c1,-3.8%,i,5.2%,-14.2%,i,5.1%
COc1ccc(N(C)C2=NS(=O)(=O)c3ccccc32)cc1,2.59µM*,i,23.1µM*,5.8µM*,?,11.6µM*
O=S(=O)(c1ccc(Br)cc1)N1CCCN(Cc2cccc(F)c2)CC1,20.6µM*!,i,-0.9%,?,i,-1.3%
COc1ccc(-c2oc3ncn(CCN4CCOCC4)c(=N)c3c2-c2ccc(OC)cc2)cc1,?,?,?,13µM*,?,?
Cc1ccc(NC(=O)CN2CCSc3ccc(S(=O)(=O)N4CCCC4)cc32)cc1C,nt,10.3µM*,nt,nt,?,nt
COc1cc(/C=C/c2ccc3c(Br)cc(Br)c(O)c3n2)ccc1O,?,i,?,13µM*,?,?
O=c1c(-c2nc3ccccc3s2)cccn1Cc1ccccc1,11.6µM*,?,-13.0%,5.17µM*,i,2.5%
CC(=O)c1ccc2c(c1)N(CCCN1CCN(CCO)CC1)c1ccccc1S2,?,nt,nt,20.0%,nt,nt
COc1ccc(Cl)cc1NC(=O)Cn1c(=O)n(Cc2ccco2)c(=O)c2cccnc21,nt,i,nt,nt,i,nt
Cc1ccc(-c2csc3ncnc(SCC(N)=O)c23)cc1,-8.1%,?,-25.0%,-0.1%,i,-18.2%
CCc1c(C)sc(NC(=O)c2cccs2)c1C(=O)OC(C)C,9.1%,i,8.1%,10.3µM*,i,14.7%
CCN1CCN(C(=O)c2ccc(OC3CCN(CCc4ccccc4)CC3)cc2)[C@@H](C)C1=O,1.1%,i,9.8%,4.0%,i,5.1%
O=c1c2ccccc2nc2c3ccccc3c(NCc3ccccn3)nn12,-9.8%,?,-5.4%,?,i,8.1%
O=C(NN1C(=O)/C(=C/C=C/c2ccccc2)SC1=S)c1ccncc1,-1.8%,i,-7.3%,18.4µM*,i,-8.9%
CCCCn1nc2cc(C(=O)NCc3ccc(C(F)(F)F)cc3C(F)(F)F)ccc2c1OCC,2.8%,i,0.1%,-3.2%,i,0.0%
Cc1c(CC(=O)N[C@@H](C)C(=O)O)c(=O)oc2cc3oc4c(c3cc12)CCCC4,-6.4%,i,11.9%,6.6%,i,11.2%
CCOc1ccc(CCNC(=O)C2CCN(S(=O)(=O)N3CCC(C)CC3)CC2)cc1OCC,10.4%,2.59µM*,0.4%,4.7%,i,0.4%
Cc1nnc2c3ccccc3c(-c3cccc4ccccc34)nn12,-1.7%,11.6µM*,8.1%,?,i,13.4%
SMILES,SW480 rereplic,KB-V1 MDR tox,HT1080 IDH1KD tx,MCF10A rereplic,KB-3-1 tox,HT1080-NT tox
COc1ccc(C2=NN(C(=O)c3ccccc3)C(c3ccc(OC)c(OC)c3)C2)cc1OC (configuration not stated),-6.4%,i,-6.2%,14.2%,i,0.0%
CCOC(=O)C1=CN(Cc2ccco2)S(=O)(=O)N(C)C1c1cccc(OC)c1 (configuration not stated),4.8%[9.22 µM],i,-7.7%,1.5%,i,-1.5%
CS(=O)(=O)N1CCN(c2ccccc2NC(=O)c2ccc(-c3ccc(Br)cc3)o2)CC1,-3.5%,2.59µM*,?,-2.6%,i,-0.9%
Cc1cccc(CNc2ncnc3ccc(-c4ccc5c(c4)OCCO5)cc23)c1,21.3%,i,nt,?,8.2µM*,nt
CC(C)(C)C(=O)Cn1c(=N)n(Cc2ccccc2Cl)c2ccccc21,?,i,-20.9%,14.3%,?,-10.7%
COc1ccc(Nc2cc(C)nc3nc(C)nn23)c(OC)c1,2.4%,i,0.7%,9.8%,i,1.7%
O=C(Nc1csc([N+](=O)[O-])c1)Nc1c(Cl)cccc1Cl,-9.5%,i,0.5%,12.2%,i,-15.5%
Cc1nc2ccccc2c(=O)n1/N=C/c1cc(Br)ccc1O,20.6µM*,?,?,3.5%,?,?
Cc1ccc(CNC(=O)C2CC(c3ccccc3F)=NO2)cc1 (configuration not stated),?,i,?,3.26µM*,i,?
Cc1cc(C)c(OCC(=O)N/N=C/c2ccc3c(c2)OCO3)c(C)c1,?,i,13µM*,2.91µM*,?,18.4µM*
CC1CC(=O)N(CC(=O)Nc2ccc3c(c2)OCO3)c2ccccc2S1 (configuration not stated),1.0%,16.4µM*,-22.4%,2.8%,?,-1.7%
COc1ccc(-c2nc3ccccc3o2)cc1NC(=O)C(C)Oc1ccc(Cl)cc1Cl (configuration not stated),nt,i,nt,nt,i,nt
Cc1ccc(OCCOc2ccc(Br)cc2/C=N\NC(N)=O)cc1,-0.3%,i,-20.5%,?,i,-9.8%
COc1ccc(-c2coc3c(C(=O)NCCN(C)C)cccc23)c(C)c1,nt,i,16.4µM*,nt,?,25.9µM*
COc1ccc2sc(N(CCCN(C)C)C(=O)c3ccc(S(=O)(=O)N4CCCc5ccccc54)cc3)nc2c1,?,20.6µM*,-24.4%,?,i,-10.2%
CC12CCC(=O)N1C(C(=O)N1CCN(c3ccccc3)CC1)CS2 (configuration not stated),-1.2%,i,13.6%,0.3%,i,8.7%
COc1ccccc1CNC(=O)Nc1nc(C(N)Cc2ccc(Cl)cc2)cs1 (configuration not stated),nt,i,20.6µM*,nt,?,14.6µM*
Cc1cccc(C)c1NC(=O)CN1CCN(C(=O)CNC(=O)c2ccc(-c3ccccc3)cc2)CC1,nt,18.4µM*,?,nt,?,1.7%
